Assay outcomes deposited in PubChem BioAssay by several laboratories.
Only some compounds are listed: those with a hit (about 2.2% of all), similar ones and a draw of the others.
GalR3 antagonist: blocks the human galanin receptor 3. O60755. HEK293 GalR3-CNG cAMP membrane potential fluorescence; galR3 body fused to GalR1 C-terminus. inhibition, % at 3 µM. 360,000 compounds, 0.44% hits;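 active = inhibition above the screen-wide average plus 3 SD, cut at about 13% in these data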;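 note: forskolin and galanin both at EC90 stimulate the cells; cAMP rise reported by CNG channel membrane potential dye signal; 0% = forskolin plus galanin with DMSO and 100% = forskolin alone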
Target sequence (O60755 1-299 limits assumed): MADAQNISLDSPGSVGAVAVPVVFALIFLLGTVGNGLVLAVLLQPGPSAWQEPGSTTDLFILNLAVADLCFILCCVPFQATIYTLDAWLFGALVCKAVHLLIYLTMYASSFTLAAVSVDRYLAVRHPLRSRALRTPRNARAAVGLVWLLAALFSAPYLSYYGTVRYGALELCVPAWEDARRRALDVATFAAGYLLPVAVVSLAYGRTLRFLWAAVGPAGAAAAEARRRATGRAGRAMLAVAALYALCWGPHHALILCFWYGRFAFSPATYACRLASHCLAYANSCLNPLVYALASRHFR
FXN GAA850 act: increases GAA850 frataxin promoter reporter activity; HEK293 lucGAA850 FXN promoter luciferase reporter, 24 h; percent of 10 µM SAHA response; activation, % at 6 µM; 360,000 compounds, 0.56% hits; AID 540364;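 active = activation above the average of all compounds screened plus 3 SD, cutoff fixed separately per campaign, cut at about 7.5% in these data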;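 note: 0% = DMSO wells and 100% = 10 µM SAHA wells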
Hsp70 activator: Hsp70 transcriptional activation, primary screen. 200,000 compounds, 0.04% hits. activation, % at 10 µM. HeLa Hsp70 promoter luciferase reporter, luminescence; scaled: vehicle 0, proteasome-inhibitor control 100%. AID 1203;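 active = activation above the mean across all tested compounds plus 3 SD, cutoff set per campaign, cut at about 5.5% in these data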;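 note: 100% = MG132 at 30 µM as the positive control and 0% = DMSO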
HIF act: HIF pathway transcriptional activation; U2OS HRE-luciferase reporter, luminescence; normalized: DMSO 0%, desferrioxamine 100%; activation, % at 7.5 µM (by protocol); 300,000 compounds, 0.32% hits;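 active = mean activation of at least 10% of the iron chelator positive control signal, with at least half of replicates also reaching 10%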
SMARCA2 act: SMARCA2 function activation, primary screen; activation, % at 9.1 µM; MG213 cells, MMTV-luciferase reporter, dexamethasone, overnight; 370,000 compounds, 1% hits; in the data active = activation above about 7.8%;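 note: 0% = vehicle wells and 100% = reference activator wells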
GAA30 counter: GAA30 FXN promoter activation counter-screen. AID 588350. activation, % at 6 µM. HEK293 lucGAA30 FXN promoter luciferase, 24 h; DMSO = 0%, 5 µM ipriflavone = 100%. shares compounds with FXN GAA850 act. 1,900 compounds, 66% hits;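 active = mean activation above the mean of solvent-only control wells plus 3 SD, cut at about 22% in these data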;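 note: counterscreen of GAA850 promoter hits where activity marks nonselective or luminescence artifacts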
FXN GAA850 conf: confirmation of GAA850 frataxin (FXN) promoter activators. shares compounds with FXN GAA850 act. HEK293 lucGAA850 FXN promoter luciferase reporter, 24 h; 100% = activation by SAHA. activation, % at 6 µM. 1,900 compounds, 86% hits. AID 588351;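 active = mean activation above a set limit taken from the primary screen, cut at about 8% in these data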;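 note: 0% = DMSO wells and 100% = 10 µM SAHA wells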
Active calls of the source: *; · = no result shown.

SMILES	GalR3 antagonist	FXN GAA850 act	Hsp70 activator	HIF act	SMARCA2 act	GAA30 counter	FXN GAA850 conf
O=C(O)c1cccc(N/N=C/c2sc(N3CCOCC3)nc2-c2ccccc2)c1	-7	11*	0	1	5	133*	39*
Cc1cccc2nc(CSc3nc4ccc([N+](=O)[O-])cc4[nH]3)c(Br)n12	-5	14*	-1	0	2	37*	17*
CCOC(=O)c1cnc(-c2ccccc2)nc1Oc1ccc(Cl)cc1	5	-1	0	0	4	·	·
CC1CCCN(c2nc3ccsc3c(=O)s2)C1 (stereo not given)	-6	11*	0	3	4	82*	35*
Cc1cccc(NC(=S)NCCc2ccccc2)n1	-12	2	0	1	1	·	·
c1ccc(CSc2nnc3ccc(-c4ccncc4)nn23)nc1	-7	3	0	0	-2	·	·
CCNc1nc(N)nc(-c2cc(Cl)ccc2O)n1	·	17*	0	5	·	151*	93*
O=S1(=O)CC2c3ccccc3CN2CN1Cc1ccc(F)cc1 (stereo not given)	·	·	·	·	-4	·	·
Cc1ccc(Nc2nc(N)c([N+](=O)[O-])c(NCc3ccco3)n2)cc1C	-13	7.8*	0	1	2	92*	44*
O=C1CN(c2nc(-c3cccnc3)nc3sc4c(c23)CCCC4)CCN1	-4	10*	0	1	4	13	21*
COc1ccc2cc3cc(C(=O)N4CCCCC4C)oc3nc2c1 (stereo not given)	-1	8.0*	·	1	4	122*	38*
C=CCOC(=O)C1=C(C)NC(C)=C(C(=O)OCC=C)C1c1cn(-c2ccccc2)nc1-c1ccco1	-5	13*	-1	0	0	11	5
COC(=O)[C@]12C[C@H](CC(=O)N3CCOCC3)C(=O)N(Cc3cccc4ccccc34)C1=C[C@H](COCc1ccccc1)O[C@@H]2C	·	·	·	·	0	·	·
CCCCN(C)c1c2c(nc3ncnn13)CCCC2	·	·	·	·	0	·	·
COc1ccc(-c2cc(NC(C)=O)c3ncc(-c4cccc(C(C)=O)c4)n3c2)cc1OC	-8	2	·	·	-2	·	·
O=C(N/N=C/c1ccccc1Cl)c1ccncc1	-4	1	·	0	0	·	·
CCN(C[C@H]1N[C@@](CC)(C(=O)OC)[C@H]2C(=O)N(Cc3ccccc3)C(=O)[C@@H]12)C(=O)Nc1ccc(Cl)cc1	-3	15*	·	·	-4	31*	14*
Cc1cc(NC(=O)C(C)SCC(=O)Nc2cc(C(F)(F)F)ccc2N2CCCCC2)no1 (stereo not given)	-9	9.1*	·	0	0	24*	16*
CCC(=O)c1ccc(OCc2ccccc2)c(OC)c1	-5	7.8*	0	3	1	101*	38*
CCOC(=O)c1c(C)[nH]c(C(=O)N/N=C/c2cc([N+](=O)[O-])ccc2O)c1C	-6	6	·	-1	-1	·	·
O=C(Cc1ccccc1)N/N=C/c1ccc2c(c1)OCO2	1	9.5*	0	2	4	84*	30*
CCOC(=O)Cn1cc(CN2CCS(=O)(=O)N(Cc3ccc(Cl)cc3)C(C(=O)OC)C2)nn1 (stereo not given)	·	·	·	·	-5	·	·
CC(C)(C)N1C(=O)[C@H]2[C@@H](c3ccc(Br)cc3)N3C(=O)N(c4cccc(Cl)c4)C(=O)[C@@]3(Cc3ccccc3)[C@H]2C1=O	-4	12*	·	0	0	16	14*
S=C1NCN(Cc2cccnc2)CN1	-3	0	·	0	-3	·	·
Cc1cccc(NC(=O)Nc2ccccc2[N+](=O)[O-])n1	-11	9.3*	·	0	1	67*	25*
COc1ccc(/C=C2\CC3(OC(=O)c4ccccc4)CCCN2C3)cc1 (stereo not given)	·	·	·	·	1	·	·
COc1ccc([C@@H]2[C@@H]3C(=O)N(C(C)(C)C)C(=O)[C@@H]3[C@]3(C)C(=O)N(c4cccc(Br)c4)C(=O)N23)cc1	·	11*	·	1	·	10	7
Nn1c(SCC(=O)Nc2ccc(C(=O)O)cc2)nnc1-c1ccco1	·	·	·	·	0	·	·
